Only some compounds are listed: those with a hit (about 1.1% of all), similar ones and a draw of the others.
HTR5A ag: activates human HTR5A in OPRM1-OPRD1 agonist counter-screen. HTR5A agonist assay, luminescence, cell-based. P47898. activation, % at 9.3 µM. 340,000 compounds, 0.61% hits. AID 504692; in the data active means activation mostly above about 9.5%, no sharp cut-off; inactive means mostly below about 7.6%
MOR-DOR ag: OPRM1-OPRD1 heterodimerization agonism; cells, luminescence; activation, % at 9.3 µM; 340,000 compounds, 0.3% hits; in the data active means activation above about 18%
Target sequence (P35372 whole entry, looked up): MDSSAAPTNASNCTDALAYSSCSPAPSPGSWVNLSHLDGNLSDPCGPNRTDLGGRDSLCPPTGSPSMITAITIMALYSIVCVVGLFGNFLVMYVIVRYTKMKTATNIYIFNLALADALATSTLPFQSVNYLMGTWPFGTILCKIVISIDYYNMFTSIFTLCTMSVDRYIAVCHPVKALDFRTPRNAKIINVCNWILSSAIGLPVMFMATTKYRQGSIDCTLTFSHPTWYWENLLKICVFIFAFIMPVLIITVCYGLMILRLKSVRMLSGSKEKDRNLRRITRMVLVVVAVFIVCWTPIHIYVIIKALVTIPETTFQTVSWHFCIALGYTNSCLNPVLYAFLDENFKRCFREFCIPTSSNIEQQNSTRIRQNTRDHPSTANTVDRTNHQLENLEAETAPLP
Target sequence (P41143 whole entry, looked up): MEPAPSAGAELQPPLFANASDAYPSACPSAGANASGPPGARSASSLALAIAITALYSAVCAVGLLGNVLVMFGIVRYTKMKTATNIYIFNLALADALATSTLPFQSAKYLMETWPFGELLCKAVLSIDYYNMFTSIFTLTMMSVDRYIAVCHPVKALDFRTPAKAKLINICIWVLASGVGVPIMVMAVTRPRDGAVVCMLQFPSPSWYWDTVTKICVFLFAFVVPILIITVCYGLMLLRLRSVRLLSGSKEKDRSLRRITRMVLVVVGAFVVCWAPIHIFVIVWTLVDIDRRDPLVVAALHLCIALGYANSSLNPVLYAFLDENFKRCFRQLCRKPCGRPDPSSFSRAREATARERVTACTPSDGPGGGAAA
HTR5A inv ag: counter-screen for OPRM1-OPRD1 inverse agonists: human HTR5A inverse agonism; P47898; inhibition, % at 9.3 µM; HTR5A cell line, luminescence; 340,000 compounds, 0.083% hits; in the data active means inhibition mostly above about 23%, no sharp cut-off; inactive means mostly below about 18%
MOR-DOR inv ag: inverse agonist of human OPRM1-OPRD1 heterodimerization; cell-based MOR-DOR heterodimer luminescence, inverse agonism; inhibition, % at 9.3 µM; 340,000 compounds, 0.21% hits; AID 504357; in the data active means inhibition above about 22%, passing the limit was not always enough
MOR-DOR inv conf: confirmation of human OPRM1-OPRD1 heterodimerization inverse agonists. AID 504900. 580 compounds, 20% hits. inhibition, % at 9.3 µM. shares compounds with MOR-DOR inv ag. cells expressing OPRM1/OPRD1 heterodimer, luminescence; in the data active means inhibition above about 32%
HTR5A inv ctr2: HTR5A inverse agonism, opioid heterodimer counter-screen | shares compounds with MOR-DOR inv ag | HTR5A-expressing cells, luminescence | inhibition, % at 9.3 µM | 580 tested, under 10 active | AID 504914; call rule not given here
Numbers stand for hits; . = inactive; / = no result given.

SMILES	HTR5A ag	MOR-DOR ag	HTR5A inv ag	MOR-DOR inv ag	MOR-DOR inv conf	HTR5A inv ctr2
COc1ccccc1CNC(=O)c1cccc(S(=O)(=O)N(C)c2ccccc2)c1	.	.	.	.	/	/
COC(=O)CNc1nc(-c2cccnc2)nc2ccccc12	.	.	.	.	/	/
O=[N+]([O-])c1cccc(/C=N/NS(=O)(=O)c2ccccc2)c1	.	.	.	38	.	.
CCOc1ccccc1N1CCN(C(=O)c2cc3cc(OC)ccc3[nH]2)CC1	.	.	.	.	/	/
CC(C(=O)OCC(=O)c1cccc([N+](=O)[O-])c1)N1C(=O)C2C3CCC(C3)C2C1=O (centres undefined)	.	.	.	54	.	.
Oc1[nH]c2ccccc2c1/C=N/N1CCCCC1	.	.	.	37	.	.
Cc1ccc(C(=O)COC(=O)CCS(=O)(=O)c2ccccc2)cc1[N+](=O)[O-]	.	.	.	42	.	.
CC(NC(=O)COC(=O)c1cc(=O)c2ccccc2o1)c1ccccc1 (centres undefined)	.	.	.	.	/	/
Cc1nn(-c2ccccc2)nc1C(=O)Oc1cc(C(F)(F)F)nn1-c1ccccc1	.	.	.	.	/	/
O=C(CC1(O)C(=O)Nc2ccccc21)c1ccc(-n2cnnn2)cc1 (centres undefined)	.	.	.	40	33	.
Cc1cccn2c(=O)nc(SCC(=O)NCc3ccccc3)nc12	.	.	.	.	/	/
CC(C)OC(=O)C(=O)NNc1ccccc1	.	.	.	24	.	.
CCCc1ccc(C(=O)NNc2cccc(C)c2)cc1	.	.	.	44	.	.
Cn1c(-c2ccc(F)cc2)cnc1NCc1ccccc1F	.	.	.	38	.	.
CCN1C(=O)C(=O)N(CC(=O)Nc2ccccc2OC(F)F)C1=O	.	.	.	.	/	/
Cc1ccc(-n2c(=O)[nH]c3cc(C(=O)NC4CCN(Cc5ccccc5)CC4)ccc3c2=O)cc1	.	.	.	.	/	/
Cc1ccccc1NC(=O)CCC(=O)OCC(=O)c1cccc([N+](=O)[O-])c1	.	.	.	60	.	.
Cc1ccc(-c2ccccc2NC(=O)C2C3C=CC(C3)C2C(=O)O)o1 (centres undefined)	.	.	.	34	.	.
S=C(NCCc1ccccc1)N/N=C/c1cccc(Cl)c1Cl	.	.	.	.	/	/
COC(=O)c1ccc(NC2(C#N)C(=O)Nc3ccccc32)cc1 (centres undefined)	.	.	.	83	64	.
O=C(COC(=O)c1ccco1)c1ccc(S(=O)(=O)N2CCCCC2)cc1	.	.	.	53	.	.
CCOC(=O)c1ccc(CC(=O)c2oc3cc(O)ccc3c2C)o1	.	.	.	34	.	.
COc1cccc2sc(N(CCCN(C)C)C(=O)c3ccc(S(=O)(=O)N4CCc5ccccc5C4)cc3)nc12	.	.	.	.	/	/
CCN1C(=O)N[C@@H](c2ccco2)C(C(=O)OC)=C1C	.	.	.	.	/	/
C/C(=N\NS(=O)(=O)c1ccc(Cl)c([N+](=O)[O-])c1)c1cc2ccccc2o1	.	.	.	.	/	/
SMILES	HTR5A ag	MOR-DOR ag	HTR5A inv ag	MOR-DOR inv ag	MOR-DOR inv conf	HTR5A inv ctr2
O=C(NCCc1c[nH]c2ccccc12)C(=O)NCC1OCCN1S(=O)(=O)c1ccc(Cl)cc1 (centres undefined)	.	.	.	.	/	/
Cc1ccc(C)c(C(=O)COC(=O)CNS(=O)(=O)c2ccccc2)c1	.	.	.	.	/	/
CC(=O)Nc1ccc(Br)cc1C(=O)C(=O)O	.	.	.	36	.	.
COC(=O)c1ccc(NC(=S)N2CCCC2)cc1	.	.	.	.	/	/
O=S(=O)(/N=C(/Nc1cccc2ccccc12)c1ccccc1)c1ccc(F)cc1	.	.	.	.	/	/
Cc1ccc(C(=O)COC(=O)CNS(=O)(=O)c2ccccc2)cc1[N+](=O)[O-]	.	.	.	59	.	.
CCc1ccc(C(=O)NNc2ccc(Cl)cc2)cc1	.	.	.	39	.	.
CCOc1ccc(-c2c(C(=O)N/N=C/c3ccc(C)o3)nnn2-c2nonc2N)cc1	.	.	.	.	/	/
Cc1cc(-c2ccccc2)nc(N/N=C/c2ccc(O)cc2)n1	.	.	.	.	/	/
Cc1cccc(N=C2C(=O)Nc3c(Cl)cccc32)c1	.	.	.	56	.	.
Cc1cc(C)nc(-n2nc(C)c(C3(O)C(=O)Nc4ccc(F)cc43)c2N)n1 (centres undefined)	.	.	.	62	53	.
O=C(COc1ccccc1)OCC(=O)c1ccc(S(=O)(=O)N2CCCCC2)cc1	.	.	.	80	.	.
CC(C)(C)c1ccc(NNC(=O)C2CCC2)cc1	.	.	.	34	.	.
O=C(COC(=O)c1ccccc1)c1ccc(S(=O)(=O)N2CCCCC2)cc1	.	.	.	46	32	.
CCCCC(=O)Nc1ccc(Br)cc1C(=O)O	.	.	.	.	/	/
Brc1ccccc1-c1csnn1	.	.	.	.	/	/
CC(C)[C@H](NC(=O)c1ccccc1)C(=O)OCC(=O)c1ccc(S(=O)(=O)N2CCCCC2)cc1	.	.	.	30	.	.
CCOC(=O)C(=O)NNc1ccc(C)cc1	.	.	.	31	.	.
O=P(Nc1ccccc1)(Nc1ccccc1)c1ccccc1	.	.	.	.	/	/
COc1cccc(NC(=O)/C=C/c2ccc(S(=O)(=O)N3CCOCC3)cc2)c1	.	.	.	.	/	/
O=C(CCC(=O)OCC(=O)c1cccc([N+](=O)[O-])c1)Nc1cccc(Cl)c1Cl	.	.	.	69	64	.
O=C(Nc1ccc(Cl)c(Cl)c1)N(CCCN1CCOCC1)Cc1cccnc1	.	.	.	.	/	/
ON(Cc1c(F)cccc1Cl)Cc1c(F)cccc1Cl	.	.	.	35	70	.
O=C(COC(=O)c1ccc(Br)o1)c1ccc(S(=O)(=O)N2CCCCC2)cc1	.	.	.	65	.	.
Cc1nn(-c2ccc(Cl)cc2)c(=O)c2ccccc12	.	.	.	.	/	/
O=C(CNC(=O)c1ccco1)OCC(=O)c1ccc(Cl)cc1Cl	.	.	.	44	.	.
C=CCn1c(N)c(C(=O)OCCC)c2nc3ccccc3nc21	.	.	.	49	.	.
O=C(NNc1ccc(Cl)cc1)c1cccs1	.	.	.	49	.	.
COc1ccc(N2COC3c4cccc5cccc(c45)C32)cc1 (centres undefined)	.	.	.	50	.	.
CC(C)c1ccc(-c2nnn(CCC#N)n2)cc1	.	.	.	.	/	/
